High-throughput results as filed in PubChem BioAssay.
TrxR1 substrate: substrates of rat thioredoxin reductase 1; O89049; hit rate 0.01% among 390,000; Potency, µM (top dose mostly 114 µM); purified TrxR1 substrate turnover, NADPH consumption readout; note: nearly all actives have a fitted effect of over 50% in size
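Rat TrxR1, dispensed at 90 nM, was prereduced with 400 uM NADPH (final) for 5 min at ~22 deg C, then incubated with compound 15 min before 400 uM selenite. A first-read NADPH fluorescence drop versus no-compound background flagged substrates.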
IL-2 act: IL-2 activation | IL-2 activation reporter assay, cell-based qHTS; stimulated with anti-CD3/CD4/CD28 beads; in transgenic mouse T cells | activation, % (series mostly up to about 46 µM) | hit rate 0.065% among 360,000; in the data active = activation above about 50%; inconclusive = mostly about 30% to 49%
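Readout is EGFP and DsRed signal by fluorescent plate cytometry after 18 h at 37 degrees C. Transgenic mouse T cells (750/well) received compound for 60 min before bead stimulation (anti-CD3, anti-CD4, anti-CD28); memory T cells served as non-tolerant control.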
Giardia kill: Giardia lamblia killing; Giardia lamblia trophozoite viability; activity change, % at 7.66 µM, hits read low; hit rate 0.15% among 340,000; AID 540267; in the data active = activity change below about -80%; inconclusive = between about -30% and that limit;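 note: parasites exposed to compound for two days anaerobically before the ATP read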
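Giardia lamblia trophozoites (100 cells/well) were incubated with compounds for 48 h at 37 deg C under anaerobic conditions. Viability was read as ATP content by one-step luminescence after 15-30 min at room temperature.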
BRCA1 expr up: increases BRCA1 expression. MCF7-BRCA1-FFLuc reporter, luminescence, 48 h; response scale: scaled: vehicle 0%, 10 µM genistein 100%. Potency, µM (titrated, usually from 46.1 µM), usual class: activators. hit rate 1.1% among 380,000; note: nearly all actives have a fitted effect of over 80% in size
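Activators of BRCA1 expression were detected as increased firefly luciferase luminescence in engineered MCF7 cells after 48 h compound incubation. Signals were scaled to genistein 10 microM as full activation.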
IDH1 R132H inh: blocks human mutant IDH1 R132H enzyme. O75874. IDH1-R132H enzyme, NADPH consumption, diaphorase/resazurin fluorescence. Potency, µM (highest dose often 76.6 µM), actives largely listed as inhibitors. hit rate 0.093% among 390,000. AID 602179; note: nearly all actives have a fitted effect of over 65% in size
Target sequence (O75874 whole entry R132H, stated change not applied): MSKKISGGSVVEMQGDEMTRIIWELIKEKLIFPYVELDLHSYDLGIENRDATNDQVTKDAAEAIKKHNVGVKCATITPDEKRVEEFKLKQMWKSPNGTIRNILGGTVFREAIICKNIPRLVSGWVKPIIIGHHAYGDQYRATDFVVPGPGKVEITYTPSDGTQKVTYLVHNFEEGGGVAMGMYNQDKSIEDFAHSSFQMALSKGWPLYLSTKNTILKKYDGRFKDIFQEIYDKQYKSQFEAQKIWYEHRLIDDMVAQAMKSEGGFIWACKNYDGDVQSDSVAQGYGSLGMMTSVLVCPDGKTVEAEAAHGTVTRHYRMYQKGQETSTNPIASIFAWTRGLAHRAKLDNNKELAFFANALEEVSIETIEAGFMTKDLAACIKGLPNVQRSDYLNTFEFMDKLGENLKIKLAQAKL
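IDH1-R132H (0.5 ug/mL dispensed) in pH 7.5 Tris buffer was preincubated 30 min with compound, then given a substrate mix of 0.016 mM NADPH and 2 mM alpha-KG for 80 min at room temperature; remaining NADPH was read by diaphorase/resazurin fluorescence.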
rTrxR1 inhibitor: blocks rat thioredoxin reductase 1; recombinant rTrxR1, NADPH fluorescence consumption, selenite substrate; hit rate 1% among 390,000; O89049; Potency, µM (series often up to 114 µM), usual class: inhibitors; note: nearly all actives have a fitted effect of over 65% in size
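Rat TrxR1 (90 nM in the dispensed reagent) was pre-reduced with 400 uM NADPH for 5 min at room temperature, then incubated with compound for 15 min. After 400 uM selenite was added, NADPH fluorescence (Ex 340/Em 450 nm) was followed for 8 min.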
IDH1 autofl: interferes with resorufin fluorescence in IDH1 counter-screen | shares compounds with IDH1 R132H inh | Resorufin detection reagent fluorescence interference, cell-free | inhibition of signal, % at 51.2 µM | 750 tested, under 10 active | AID 623980
WT IDH1 inh: selectivity of mutant IDH1 inhibitors: human wild-type IDH1 | shares compounds with IDH1 R132H inh | Potency, µM (titrated, usually from 115 µM), hits mostly inhibitors | hit rate 9% among 750 | AID 623995 | WT IDH1 enzyme, NADPH diaphorase/resazurin fluorescence; note: nearly all actives have a fitted effect of over 55% in size
Target sequence (O75874 whole entry, looked up): as the sequence (O75874 whole entry R132H, stated change not applied) above, with H132R counted along it
IDH1 R132H conf: inhibits human mutant IDH1 enzyme in cherrypick confirmation; hit rate 83% among 750; IDH1 R132H enzyme, NADPH diaphorase/resazurin fluorescence; Potency, µM (doses to about 76.6 µM), hits mostly inhibitors; AID 624002; shares compounds with IDH1 R132H inh; note: nearly all actives have a fitted effect of over 50% in size
A number is an active result; i = inactive; ? = inconclusive; nt = no result given; [ ] = dose if it differs, or a comment. Most compounds without a hit are left out; they make up all but 2.2% or so of the library. Unless noted, calls come from the whole dose curve; as a rule, active = well fitted curve in the direction sought with a large enough effect; inconclusive = small, poorly fitted or top-dose-only effect, or another doubt; inactive = no such curve, though single readings can be large; an effect the other way counts as inactive or inconclusive.

SMILES	TrxR1 substrate	IL-2 act	Giardia kill	BRCA1 expr up	IDH1 R132H inh	rTrxR1 inhibitor	IDH1 autofl	WT IDH1 inh	IDH1 R132H conf
O=C1CCCC(=O)N1c1ccc(O)cc1	i	i	i	i	i	i	nt	nt	nt
N#CC1=C2N=C(N)c3ccccc3N2C2=C(C(=O)CCC2)C1c1ccc(F)cc1 (configuration not stated)	i	i	i	i	?	i	i	i	?
CCN(CC)C(=O)c1sc2c(c1C)c(=O)n(-c1ccc(OC)cc1OC)c(=O)n2Cc1cc(C)ccc1C	i	nt	nt	nt	40µM	i	i	i	22µM
CCC1CN(C(=O)N2CCC(C(=O)N3CCN(c4ccccc4F)CC3)CC2)c2ccccc2O1 (configuration not stated)	i	nt	nt	nt	i	i	nt	nt	nt
Cc1c(C(=O)Oc2ccc(-c3cnc4ccccc4n3)cc2)cccc1[N+](=O)[O-]	i	i	i	?	?	i	i	i	50µM
CCOC(=O)c1ccc(N2C(=O)c3n[nH]c(C)c3C2c2ccc(C(C)C)cc2)cc1 (configuration not stated)	i	nt	nt	i	i	i	nt	nt	nt
Nc1nc(Nc2cccc(F)c2)nc(NCc2ccco2)c1[N+](=O)[O-]	i	i	i	i	?	i	i	i	32µM
Cc1ccc(OCc2nc(-c3ccccn3)no2)c(Br)c1	i	i	i	?	i	i	nt	nt	nt
Cc1c(C(=O)NCCc2ccc(S(N)(=O)=O)cc2)sc2nc3n(c(=O)c12)CCCC3	i	nt	nt	nt	i	i	nt	nt	nt
CC(=O)c1sc(N/N=C\c2cccc(Br)c2)nc1C	i	i	i	i	i	i	nt	nt	nt
O=C(CSc1ccc(-c2cccs2)nn1)N1CCCCC1	i	i	i	i	i	i	nt	nt	nt
C=C1CC2(CC(c3ccccc3)OC(c3ccccc3)C2)OC1=O (configuration not stated)	i	i	i	i	58µM	i	i	?	22µM
Cc1cc(C)cc(NC(=O)CSc2c(C(C)C)cnc3c2c(=O)n(C)c(=O)n3C)c1	i	nt	nt	nt	?	i	i	i	i
COCCNC(=O)c1sc2ncccc2c1-n1c(C)ccc1C	i	nt	nt	nt	i	i	nt	nt	nt
CCO[C@@H]1OC(C(=O)Nc2ccccc2)=C[C@H](c2ccc(C(F)(F)F)cc2)[C@H]1CCCO	i	i	i	i	?	i	i	i	22.4µM
Cc1cc(C)c2c(=N)c3ccccc3n(CCCCCCCCn3c4ccccc4c(=N)c4c(C)cc(C)nc43)c2n1	i	i	i	i	52µM	i	i	i	28µM
Cc1ccccc1C1=C/C(=C(\SS/C(C(=O)c2ccc(OCC(=O)O)c(Cl)c2Cl)=C2\C=C(c3ccccc3C)SS2)C(=O)c2ccc(OCC(=O)O)c(Cl)c2Cl)SS1	i	i	i	i	11.7µM	?	i	i	39.8µM
CC(C)(C)OC(=O)N1C=CCC1CN1C(=O)COCC1=O (configuration not stated)	i	nt	i	nt	nt	i	nt	nt	nt
O=C(NC1CCCC1)C(c1ccncc1)N(C(=O)c1ccco1)c1ccc(F)c(Cl)c1 (configuration not stated)	i[0.0914 µM]	i	i	i	?	i	i	i	39.8µM
CCOC(=O)N1CCC2(CC1)C(C#N)=C(N)Oc1n[nH]c(CSc3ccc(C)cc3)c12	i	i	i	i	?	i	i	i	28µM
CCN(CC)C(=O)c1sc2c(c1C)c(=O)n(CCc1ccccc1)c(=O)n2Cc1cc(C)ccc1C	i	nt	nt	nt	10µM	i	i	i	8.9µM
O=C(COc1ccccc1Cl)N(Cc1ccco1)Cc1ccco1	i	nt	nt	nt	i	i	nt	nt	nt
CC(C)C[C@H]1CN([C@@H](Cc2ccc(O)cc2)CN2CCC[C@@H]2CN2C(=O)C(=O)NC[C@@H]2Cc2ccccc2)C(=O)C(=O)N1CC1CCCCC1	i	i	i	i	45µM	i	i	i	14µM
CC1(C)CC(=O)C2=C(C1)NC1=C(C(=O)c3ccccc31)C2c1cc([N+](=O)[O-])ccc1O (configuration not stated)	i	i	i	i	?	?	i	i	32µM
O=C(Nc1ccc(-c2cnco2)cc1)c1ccc(Cl)cc1	i	i	i	i	i	i	nt	nt	nt
O=[N+]([O-])c1nn(-c2ccccc2)n(O)c1=NCCc1ccccc1	i	i	?	i	i	i	nt	nt	nt
COc1ccc(-c2nc3n(n2)C(c2ccc(OC)cc2)C(C(=O)Nc2cccnc2)=C(C)N3)cc1 (configuration not stated)	i	nt	nt	nt	i	i	nt	nt	nt
CC(=O)N(C(C)=O)N1C(=O)/C(=C/c2ccc(Cl)cc2)SC1=S	i	i	i	i	?	?	i	i	50µM
Cc1ccc(OCCCN2C(=O)C(=O)c3cccc(C)c32)cc1	i	i	i	i	i	i	nt	nt	nt
